In PubChem BioAssay AID1362 (SRMLSC, 2008):
Out of some 190,000 compounds screened, about 4,000 (2.1%) were called active. No stated cut-off is given here; in the data, active means inhibition above about 58%; inactive means the rest, inconclusive results apart; tested in S. cerevisiae. The full list was thinned out, with actives kept by preference.

Experiment: growth inhibition of WT strain, primary screen, mitochondrial fusion inhibitor project, WT and mutant strains, chemical genetic (AID 1362)
Conditions: mitochondrial fusion phenotypic screen, at 10 µM
[1] = WT strain, growth inhibition, stronger effect = higher value

Row | Compound | inhibition [1] | inhibition (mutant strain inhibition) [%]
1 | O=C(Nc1ccccc1)Nc1nc2ccccc2s1 | -5.57% (inactive) | -20.5
2 | FC(F)(F)c1cc(-c2cccs2)nc(NCc2ccco2)n1 | 6.76% (inactive) | 7.71
3 | COc1ccc(N2CCN(c3ccc([N+](=O)[O-])nc3)CC2)cc1 | 15.8% (inactive) | 8.11
4 | CC(C)(C)Oc1ncc(Br)c(OC(C)(C)C)n1 | 18.5% (inactive) | 15.1
5 | COc1cccc(N(Cc2nnc3n2CCCCC3)C(=O)Nc2ccccc2F)c1 | 9.35% (inactive) | 6.31
6 | Cc1ccc(S(=O)(=O)CCC(=O)OCc2ccccc2)cc1 | 0.5% (inactive) | 13.9
7 | N#CC1(C#N)C(C(=O)C23CC4CC(CC(C4)C2)C3)C12CCOCC2 (stereo not drawn) | 21.5% (inactive) | 11.6
8 | Fc1ccc(COc2cccc(-c3n[nH]c(=S)o3)c2)cc1 | -4.32% (inactive) | -2.8
9 | Cc1nc2ccccc2nc(C)c1=NOCc1ccc(Cl)cc1Cl | 67.9% (active) | 2.92
10 | O=C(Nc1ncccn1)c1cccs1 | 71.2% (active) | 28.9
11 | COCCNC(=O)c1ccc(-n2c(SCc3cccnc3)nc3ccccc3c2=O)cc1 | -8.55% (inactive) | -7.82
12 | COc1ccc(C2CC(c3cccs3)=NN2C(=O)CSc2nncs2)cc1OC (stereo not drawn) | -1.36% (inactive) | -8.65
13 | CC(C)CC(CO)N1CCN(C(=O)c2ccc(Cl)cc2Cl)CCC1=O (stereo not drawn) | -10.3% (inactive) | 1.82
14 | Cc1nn(-c2ccc([N+](=O)[O-])cc2)c(N)c1-c1ccccc1 | 6.29% (inactive) | -26
15 | CC(c1ccco1)N(C(=O)c1ccc(S(=O)(=O)N2CCCCC2)cc1)c1ccccn1 (stereo not drawn) | 4.63% (inactive) | -4.51
16 | c1ccc(Nc2nc(N3CCOCC3)c3ccccc3n2)cc1 | 44.7% (inactive) | 45.5
17 | Cc1[nH]c2ccccc2c1/C=C(/C#N)C(=O)NC(C)C | -14% (inactive) | -5.17
18 | COc1ccc(NC(=O)Nc2ccc3nsnc3c2)cc1 | 23.1% (inactive) | -36.8
19 | O=C(O)CCC(=O)NCc1ccc2[nH]c3c(c2c1)CCCC3 | 16.4% (inactive) | 10.2
20 | CCOc1cc(CNn2c(C)nnc2SCC(=O)NC(C)(C)C)ccc1OCC(=O)NC(C)(C)C | -19.6% (inactive) | 0.2
21 | COc1ccc(N2CCN(CCNC(=O)c3nnc(Cc4c(F)cccc4Cl)o3)CC2)cc1 | 82.5% (active) | -0.13
22 | CN(C(=O)COc1ccccc1)c1nnc(-c2ccncc2)s1 | 22.6% (inactive) | 9.04
23 | Cc1cc(C)c(C#N)c(SCC(=O)Nc2ccccc2)n1 | 9.11% (inactive) | -9.66
24 | CCOC(=O)C1(Cc2cccc(OC)c2)CCN(Cc2csc(C(C)=O)c2)CC1 | 25.6% (inactive) | 25
25 | Cc1cc(C)cc(NC(=S)NCc2ccc(F)cc2)c1 | 42.3% (inactive) | 3.44
26 | O=C(COC(=O)Cc1ccc(Br)cc1)Nc1c(F)c(F)c(F)c(F)c1F | 19.9% (inactive) | 7.41
27 | COC(=O)C1=C(C)N(c2ccc(C)cc2)/C(=C/c2ccc(O)cc2)C1=O | 5.84% (inactive) | 0.5

Row | Compound | inhibition [1] | inhibition (mutant strain inhibition) [%]
28 | CCOC(=O)C1CCN(c2ncnc3c2c(-c2ccccc2)cn3-c2ccc(C)cc2)CC1 | 14.7% (inactive) | 15.5
29 | c1ccc(CC2CCN(c3nc4ccccc4n4cnnc34)CC2)cc1 | 55.9% (inactive) | 25.1
30 | C/C(=C\C(=O)c1cccnc1)Nc1ccc(C)c(C)c1 | 21.1% (inactive) | 23
31 | O=C(CC1C(=O)NCCN1Cc1ccc(-c2ccccc2)cc1)NCC1CCOCC1 (stereo not drawn) | -14.8% (inactive) | -10.2
32 | c1ccc2c(NC3C4CC5CC(C4)CC3C5)nc(N3CCOCC3)nc2c1 (stereo not drawn) | 69.3% (active) | 45.5
33 | CCOc1cccc(/C=N/N2C(=O)CSC2=S)c1O | -2% (inactive) | 11.3
34 | O=C(c1ccccc1)c1ccc(OCC(O)CN2CCCC2)cc1 (stereo not drawn) | -8.18% (inactive) | 5.68
35 | O=C(NCC1COc2ccccc2O1)C1(c2ccccc2)CCCC1 (stereo not drawn) | 13.2% (inactive) | 3.88
36 | CC1CCN(CCC(=O)Nc2ccccc2)CC1 | -7.63% (inactive) | -10
37 | CCn1c(-c2ccncc2)n[nH]c1=S | 5.96% (inactive) | 13.5
38 | CSc1cccc(NC(=S)N(Cc2ccccc2)Cc2ccccn2)c1 | 65.9% (active) | 28.6
39 | CCC1(C)Cc2c(sc3nnn(CC(=O)Nc4ccc(Cl)cc4)c(=O)c23)CO1 (stereo not drawn) | 6.37% (inactive) | 8.2
40 | Cc1cc(/C=N/NC(=O)c2cccnc2)c(C)n1CC(C)C | -2.78% (inactive) | -1.44
41 | O=C(Nc1ccccc1)/C(=C/c1ccc([N+](=O)[O-])cc1)NC(=O)c1ccccc1 | -0.76% (inactive) | -8.51
42 | O=C(CN1CCN(C2CCCCC2)CC1)Nc1ccccc1N1CCCCC1 | 6.93% (inactive) | 0.36
43 | O=[N+]([O-])c1ccc(F)cc1Oc1nc(-c2cccnc2)nc2ccccc12 | 2.1% (inactive) | 3.69
44 | CC(Sc1nncn1C)C(=O)Nc1cc(C(F)(F)F)ccc1N1CCOCC1 (stereo not drawn) | -29% (inactive) | -7.18
45 | Cc1ccsc1C(=O)N/N=C/c1ccc([N+](=O)[O-])cc1 | -11.5% (inactive) | -7.32
46 | COc1ccc(OC)c(C(=O)CSc2nnc(-c3cccs3)o2)c1 | -7.87% (inactive) | -26.6
47 | NC(=O)c1ccc(NC(=O)COC(=O)c2c3c(nc4ccccc24)/C(=C\c2ccc4c(c2)OCO4)CCC3)cc1 | 62.3% (active) | -2.13
48 | COc1ccccc1-n1c(=S)[nH]c2c(sc(=S)n2-c2ccc(C)cc2C)c1=O | -7.13% (inactive) | -4.6
49 | CSc1ccccc1NC(=O)CN(C)CC(=O)Nc1ccc(Cl)cc1[N+](=O)[O-] | 70% (active) | 21.8
50 | COc1cccc(-c2cnc(OC(C)(C)C)nc2OC(C)(C)C)c1 | 84.1% (active) | 27.8
51 | Cc1cc2ccccc2n1CCC(=O)O | 7.54% (inactive) | 5.92
52 | Cc1ccc(-n2cc(CN(C)Cc3nccn3C)c(-c3cccc(C)c3)n2)cc1 | 78.8% (active) | 64.6
53 | CSCc1cc(N(C)C)nc(SCc2ccc(Cl)cc2Cl)n1 | 59.7% (active) | 52.5
54 | Cc1cccc(NC(=S)N2CCCC(c3nc4ccccc4[nH]3)C2)c1 (stereo not drawn) | -10.4% (inactive) | 0.82
